Assay outcomes deposited in PubChem BioAssay by several laboratories.
Shown are actives, neighbours in structure and some others; about 4.7% of the full set was active somewhere.
Pemphigus Ab inh: blocks pemphigus antibody binding to human desmoglein-3. binding (percent of control), % at 10 µM. 310,000 tested, 0.48% active. P32926. DSG3-coupled beads, scFv-anti-DSG3-GFP binding, flow cytometry; active compounds read low. AID 588358;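 active means binding more than 3 SD below its plate's average and above zero; inconclusive means below that plate limit but binding exactly zero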;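 further: hits lower antibody fragment binding to DSG3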
KLK7 zymogen act: activators of human kallikrein-7 zymogen; P49862; purified proKLK7, EDANS-DABCYL substrate fluorescence; 100% is mature enzyme control, 0% vehicle; activation, % at 7 µM; 370,000 tested, 0.9% active;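 active means activation above the mean of all tested compounds plus 3 SD, computed per campaign excluding outliers beyond control limits, cut at about 13% in these data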
ADAM10 inh: ADAM10 inhibition, QFRET primary screen | AID 720582 | inhibition, % at 7 µM | O14672 | recombinant ADAM10, EDANS/DABCYL FRET peptide cleavage, 3 h | 370,000 tested, 0.62% active;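 active means inhibition above a per-campaign cutoff equal to the mean of compounds falling between control-based bounds plus 3 SD, cut at about 20% in these data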;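 further: 0% = DMSO wells while the 100% control is not disclosed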
MPTP block: inhibitors of mitochondrial permeability transition pore; isolated mouse mitochondria, Ca2+ swelling absorbance, 30 min; inhibition, % at 10 µM; 360,000 tested, 1.4% active; AID 602449;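 active means inhibition of 50% or more, scaled per plate between neutral and stimulator controls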;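 further: 0% = DMSO wells given calcium and 100% = 1 mM EGTA wells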
rCAG RNA binder: r(CAG) repeat RNA binding. inhibition, % at 3 µM. TO-PRO-1 dye displacement fluorescence. 370,000 tested, 1.3% active;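 active means inhibition above the plate cutoff, the mean of all test compounds on that plate plus 3 SD, cut at about 35% in these data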;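 further: 0% = DMSO alone and 100% = 100 µM mitoxantrone as full dye displacement; higher means more dye released from RNA so lower well fluorescence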
ADAM17 inh: ADAM17 inhibition, QFRET primary screen; inhibition, % at 6.95 µM; recombinant ADAM17, EDANS/DABCYL FRET peptide cleavage; AID 720648; 370,000 tested, 0.83% active; P78536;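 active means inhibition above the mean of compounds lying between control limits plus 3 SD, set per campaign, cut at about 8.5% in these data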;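 further: 0% = DMSO-only wells as the low control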
Target sequence (P78536 215-824 limits assumed): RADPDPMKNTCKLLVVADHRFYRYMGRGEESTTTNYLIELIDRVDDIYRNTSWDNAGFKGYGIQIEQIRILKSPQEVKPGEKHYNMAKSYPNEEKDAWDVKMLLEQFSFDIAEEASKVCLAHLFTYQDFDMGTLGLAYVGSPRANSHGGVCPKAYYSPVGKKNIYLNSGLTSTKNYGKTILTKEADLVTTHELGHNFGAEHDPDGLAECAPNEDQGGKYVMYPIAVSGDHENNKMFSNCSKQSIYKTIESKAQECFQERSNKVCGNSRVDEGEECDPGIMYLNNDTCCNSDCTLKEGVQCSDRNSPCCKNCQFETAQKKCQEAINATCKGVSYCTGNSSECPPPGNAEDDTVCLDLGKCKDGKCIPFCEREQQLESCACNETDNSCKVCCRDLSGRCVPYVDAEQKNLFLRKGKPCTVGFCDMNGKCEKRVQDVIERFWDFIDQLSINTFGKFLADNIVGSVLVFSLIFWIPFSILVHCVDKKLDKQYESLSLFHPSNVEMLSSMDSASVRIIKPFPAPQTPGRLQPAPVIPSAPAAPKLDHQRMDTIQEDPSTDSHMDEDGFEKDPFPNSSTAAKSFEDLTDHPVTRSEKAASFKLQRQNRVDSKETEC
Rh123 counter: membrane potential counter-screen of mitochondrial pore inhibitors | shares compounds with MPTP block | isolated mitochondria, Rhodamine 123 fluorescence | inhibition, % at 10 µM | 5,000 tested, 78% active; in the data active means inhibition above about 22%;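 further: 0% = DMSO vehicle and 100% = positive control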
MPTP swell DR: MPTP inhibition, dose response swelling confirmation. shares compounds with MPTP block. isolated mitochondria swelling, absorbance. IC50, µM. 780 tested, 58% active. AID 651561; in the data active means IC50 below about 20 µM
MPTP cs DR: MPTP inhibitor counter-screen activity, dose response. 780 tested, 49% active. AID 651564. IC50, µM. isolated mitochondria counterscreen, fluorescence read-out. shares compounds with MPTP block; in the data active means IC50 below about 80 µM
* = called active by the depositor; i = inactive; ? = inconclusive; / = no result shown.

SMILES	Pemphigus Ab inh	KLK7 zymogen act	ADAM10 inh	MPTP block	rCAG RNA binder	ADAM17 inh	Rh123 counter	others
Cc1[nH]c2ccccc2c1CC#N	116	1	-25	3	5	-9	/
CSCC[C@H](NC(=O)c1ccc(Cl)c([N+](=O)[O-])c1)c1nc2ccccc2[nH]1	128	0	8	59*	4	4	83*
S=C(Nc1ccc(Oc2ccccc2)cc1)Nc1cccnc1	92	-1	-12	71*	7	-6	86*
CSCCC(NC(=O)C12CC3CC(CC(C3)C1)C2)C(=O)OCC(=O)c1ccc(Cl)cc1 (stereo not drawn)	/	1	5	0	-2	-3	/
Cc1ccc(C(=O)N2CCC(Oc3cccnc3)CC2)c(C)c1	/	0	2	/	-1	-2	/
CC(=O)Nc1ccc(NC(=O)C(C)NC(C)c2cccc3ccccc23)cc1 (stereo not drawn)	96	0	10	0	-3	3	/
O=C(c1cc2nc(-c3ccc(F)cc3)cc(C(F)(F)F)n2n1)N1CCCCC1c1cccnc1 (stereo not drawn)	121	-2	-18	90*	-8	-10	90*
S=C(Nc1cc(Cl)cc(Cl)c1)NC1CCN(Cc2ccccc2)CC1	102	0	10	54*	7	6	89*
COc1ccc(C(O)Cn2c(=N)n(CCCN(C)C)c3ccccc32)cc1 (stereo not drawn)	/	0	-4	80*	3	-7	-5
O=C(CCCn1c(=S)[nH]c2ccccc2c1=O)NCCSCc1ccccc1	119	0	7	0	-3	1	/
CC(C)Cc1ccc(C(C)C(=O)Nc2ccccc2O)cc1 (stereo not drawn)	94	0	12	90*	0	0	95*
Cc1c(N=Nc2c(-c3ccc([N+](=O)[O-])cc3)[nH]n(C(N)=S)c2=O)cccc1[N+](=O)[O-]	98	0	1	96*	21	1	67*
CCN(C1CCCCC1)S(=O)(=O)c1ccc(S(=O)(=O)NCc2ccncc2)cc1	100	0	15	98*	1	4	93*
COC(=O)c1sc(NC(=O)c2ccc([N+](=O)[O-])o2)c(C#N)c1C	88	0	-2	92*	18	1	81*
COC(=O)[C@]12C[C@H](CC(=O)N3CCSCC3)C(=O)N(Cc3ccco3)C1=C[C@H](COCc1ccccc1)O[C@@H]2C	/	0	8	/	6	3	/
Cc1noc(C)c1-c1ccc(C(=O)Nc2ccc(C(C)C)cc2)c2occc12	/	-1	-1	-1	7	5	/
CCOC(=O)c1sc(N2C(=O)C(O)=C(C(=O)c3ccco3)C2c2ccco2)nc1C (stereo not drawn)	94	0	-2	0	31	-1	/
CN(C)CCCN(Cc1ccccc1)C(=S)Nc1cccc(C(F)(F)F)c1	107	0	0	-2	-7	2	/
COc1ccc2cc(C#N)c(SCC(=O)N3CC(=O)Nc4ccccc43)nc2c1	69*	/	/	6	/	/	/
CCN(CC)C(=O)C1=C(C)N(Cc2ccc(OC)cc2)C(=O)C(CC(=O)NCc2cccc3ccccc23)C1 (stereo not drawn)	106	1	-5	2	2	-5	/
O=C(Nc1ccc(Cl)cc1)Nc1nnc(CSCc2ccc(Cl)cc2)s1	90	0	1	84*	10	3	50*
CN1CCc2c(OCC(=O)N3CCC(Cc4ccccc4)CC3)cccc2C1=O	112	0	2	82*	-6	0	49*
CCCCCCCC[n+]1cccc2c3ccccc3ccc21	98	6	i	43	13	-359	/
O=S(=O)(c1cccs1)N1CCCc2nc(-c3ccccc3)ccc21	/	0	-2	/	3	-2	/
FC(F)(F)c1cccc(CNC(=S)Nc2ccccc2)c1	87	-1	12	82*	-2	1	95*
SMILES	Pemphigus Ab inh	KLK7 zymogen act	ADAM10 inh	MPTP block	rCAG RNA binder	ADAM17 inh	Rh123 counter	others
CCN1CCN(C(=O)C(C)Nc2cc(Cl)c(OC)cc2OC)CC1 (stereo not drawn)	108	0	-8	1	-5	-4	/
CCOC(=O)c1c(Nc2ccc(OC)cc2)n[nH]c1C	/	0	-6	/	2	-1	/
COC(=O)c1c[nH]n2c(=O)c(Cl)c(C)nc12	129	0	-7	0	1	-1	/
CC1(Cc2ccccc2C#N)C(=O)Nc2ccc(OC(F)(F)F)cc21 (stereo not drawn)	/	0	1	0	-3	-1	/
CNc1ncc(C(=O)c2ccc(Cl)c(Cl)c2)s1	93	0	15	0	0	4	/
O=C(Nc1nnc(-c2ccc(Cl)cc2)o1)c1nc2ccccc2s1	102	0	-26	97*	10	1	5	MPTP swell DR=2.6*;MPTP cs DR=13*
CC12CCC3c4ccc(OCCCO)c([N+](=O)[O-])c4CCC3C1CCC2=O (stereo not drawn)	/	0	0	/	1	-2	/
O=C(CSC1=NCCS1)Nc1ccnc2ccccc12	120	0	6	68*	3	3	74*
CCC(NC(=O)Nc1nnc(C(F)(F)F)s1)(C(F)(F)F)C(F)(F)F	107	-1	5	101*	3	-1	112*
Cc1cc2ncc(-c3ccc(Cl)cc3)c(N)n2n1	99	0	-16	0	1	-4	/
O=C(Nc1ccncc1)c1ccc2c(c1)C(=O)N(C1CCCCC1)C2=O	110	0	0	91*	1	-2	97*
N#C/C(=C\c1ccc(O)c(O)c1)S(=O)(=O)c1ccccc1	101	0	1	90*	12	5	70*
O=C(Nc1ccc(F)cc1)Nc1ccccc1N1CCCCC1	107	0	11	85*	0	3	77*
CCN1CCCC1CNC(=O)c1cc2c(-c3ccc(Cl)cc3)nn(C)c2s1 (stereo not drawn)	118	/	/	83*	/	/	-19	MPTP swell DR=11*;MPTP cs DR=>80
CCOC(=O)N1CC=C2C(C#N)=C(N)C(C#N)(C#N)[C@H](c3cccs3)C2C1 (stereo partly drawn)	93	2	-26	1	-3	-12	/
CCOC(=O)CCCNC(=O)OCCCN1CCC2(CCC(c3ccccc3)CC2)C1=O (stereo not drawn)	/	0	-6	/	-1	-3	/
Oc1nc(Nc2ccc(Cl)cc2Cl)sc1/C=C1\C=Nc2ccccc21	102	0	-4	96*	17	-3	58*
COc1ccccc1C(=O)NCC(=O)OC(C)C(=O)N1CCOCC1 (stereo not drawn)	97	0	0	-2	0	1	/
